Inconclusive results are not listed. Entries that show only a call come without a potency. Active and inactive are the calls of the source. Unless noted, the call rests on the fitted dose curve; in most records, active means well fitted curve in the direction sought with a large enough effect in the repeat runs; inconclusive means weak or mixed curves; inactive means no such curve, though single readings can be large; an effect the other way counts as inactive or inconclusive.
System: not listed separately
Test: qHTS assay to test for compound auto fluorescence at 460 nm (blue) in HepG2 cells (AID 720687)
Details: autofluorescence 405/460 nm, 1 h; series mostly up to 91.3 µM
Procedure, shortened: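 Blue-channel autofluorescence (Ex/Em 405/460 nm, triamterene-equivalent) was measured after 1 hr compound exposure at 37 C, 5% CO2. Cells were HepG2, plated overnight at 37 C in MEM plus 10% FBS.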

Row | SMILES | Potency
1 | Cc1ccc(C(C)c2ccc(C)c(C)c2)cc1C | inactive
2 | CCCCOC(=O)/C=C\C(=O)OCCCC | inactive
3 | O=C(O)Cc1cc(I)c(Oc2ccc(O)c(I)c2)c(I)c1 | inactive
4 | CN1CCC(=C2c3ccccc3C=Cc3ccccc32)CC1 | inactive
5 | N[C@H]1C(O)O[C@H](CO)[C@H](O)[C@@H]1O (stereo partly specified) | inactive
6 | CC1CCc2cc(F)cc3c(=O)c(C(=O)O)cn1c23 (stereo unspecified) | inactive
7 | CN(c1nccc(=O)[nH]1)C1CCN(c2nc3ccccc3n2Cc2ccc(F)cc2)CC1 | inactive
8 | Cc1cccc(C(C)(C)C)c1O | inactive
9 | C=Cc1c(C)c2cc3[nH]c(cc4nc(cc5nc(cc1[nH]2)C(C)=C5CCC(=O)O)C(CCC(=O)O)=C4C)c(C)c3C=C | inactive
10 | NC(=S)N/N=C/c1cccnc1 | inactive
11 | CCOc1cc(OCC)c(C(=O)CCC(=O)O)cc1OCC | inactive

Target: Glucocorticoid receptor (Homo sapiens) (UniProt P04150)
Test: qHTS assay to identify small molecule agonists of the glucocorticoid receptor (GR) signaling pathway (AID 720691; active means well fitted activation curve with a large enough effect in the signal ratio in the repeat runs, not every such curve was filed as active; the % refers to the signal ratio)
Details: GR-bla HeLa, beta-lactamase reporter ratio, 18 h; series mostly up to 62.4 µM
Procedure, shortened: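 Agonist-mode qHTS in HeLa cells stably expressing a glucocorticoid-response-element beta-lactamase reporter. Fluorescence intensity read with FRET substrate (2 h, room temperature) after 18 h compound treatment at 37 C.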

Glucocorticoid receptor (Homo sapiens), sequence (P04150 whole entry, looked up): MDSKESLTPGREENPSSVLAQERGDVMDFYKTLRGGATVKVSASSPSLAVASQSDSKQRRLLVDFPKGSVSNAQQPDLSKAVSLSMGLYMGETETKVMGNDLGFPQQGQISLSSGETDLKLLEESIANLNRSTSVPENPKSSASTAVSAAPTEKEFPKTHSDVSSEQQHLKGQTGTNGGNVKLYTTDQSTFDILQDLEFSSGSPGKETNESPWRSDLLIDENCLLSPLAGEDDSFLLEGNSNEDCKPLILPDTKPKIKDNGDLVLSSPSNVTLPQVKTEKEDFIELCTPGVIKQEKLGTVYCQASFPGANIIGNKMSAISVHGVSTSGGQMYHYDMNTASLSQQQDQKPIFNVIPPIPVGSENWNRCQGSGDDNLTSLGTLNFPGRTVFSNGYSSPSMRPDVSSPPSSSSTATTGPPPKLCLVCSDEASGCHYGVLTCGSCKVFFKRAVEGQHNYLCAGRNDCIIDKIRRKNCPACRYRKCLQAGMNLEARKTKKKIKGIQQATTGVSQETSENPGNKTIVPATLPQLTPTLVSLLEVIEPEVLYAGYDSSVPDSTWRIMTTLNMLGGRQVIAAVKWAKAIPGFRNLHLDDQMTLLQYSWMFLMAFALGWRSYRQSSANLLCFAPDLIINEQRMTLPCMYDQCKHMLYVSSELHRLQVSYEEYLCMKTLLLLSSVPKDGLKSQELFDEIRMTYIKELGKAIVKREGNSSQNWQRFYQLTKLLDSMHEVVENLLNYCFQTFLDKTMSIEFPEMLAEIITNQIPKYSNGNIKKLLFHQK

Row | SMILES | Potency
12 | CN1CCC(OC(c2ccccc2)c2ccccc2)CC1 | inactive
13 | Cc1ccccn1 | inactive
14 | NC1CCN(c2nc3c(cc2F)c(=O)c(C(=O)O)cn3-c2ccc(F)cc2F)C1 (stereo unspecified) | inactive
15 | COc1cc(C(C)(C)C)c(O)c(C(C)(C)C)c1 | inactive
16 | CC(C)c1cccc(C(C)C)c1NC(=O)NS(=O)(=O)c1cc(C(C)(C)O)co1 | inactive
17 | CC(Cc1cccc(C(F)(F)F)c1)NCCOC(=O)c1ccccc1 (stereo unspecified) | inactive
18 | O=C(/C=C/c1ccc(O)c(O)c1)O[C@@H]1C[C@](O)(C(=O)O)C[C@@H](O)[C@H]1O | inactive
19 | NC[C@H]1O[C@H](O[C@H]2[C@H](O)[C@@H](O[C@H]3O[C@H](CO)[C@@H](O)[C@H](N)[C@H]3O)[C@H](N)C[C@@H]2N)[C@H](O)[C@@H](O)[C@@H]1O | inactive
20 | CC(C)(C)c1cc(O)c(C(C)(C)C)cc1O | inactive
21 | S=C(S)NCCNC(=S)S | inactive
22 | Cc1ccc(C(C)c2ccc(C)c(C)c2)cc1C | inactive
23 | CCCCOC(=O)/C=C\C(=O)OCCCC | inactive
24 | CC(C)(C)C1CCCCC1O (stereo unspecified) | inactive
25 | Cc1cccc(C(C)(C)C)c1O | inactive
26 | Nc1nc(N)c2nc(CNc3ccc(C(=O)N[C@@H](CCC(=O)O)C(=O)O)cc3)cnc2n1 | inactive
27 | CCOc1cc(OCC)c(C(=O)CCC(=O)O)cc1OCC | inactive

Target: Glucocorticoid receptor (Homo sapiens) (UniProt P04150)
Test: qHTS assay to identify small molecule antagonists of the glucocorticoid receptor (GR) signaling pathway (AID 720692; active means well fitted inhibition curve with a large enough effect in the signal ratio in the repeat runs, not every such curve was filed as active; the % refers to the signal ratio)
Details: GR-bla HeLa, beta-lactamase FRET ratio, dexamethasone-stimulated, 18 h; series mostly up to 58.5 µM
Procedure, shortened: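 Inhibition of dexamethasone-driven (5 nM final) beta-lactamase expression was measured in GRE-reporter HeLa cells over 18 h at 37C. Fluorescence was read after 2 h with the B/G FRET substrate at room temperature.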

Row | SMILES | Potency
28 | Oc1ccc(Sc2ccc(O)cc2)cc1 | inactive
29 | CN1CCC(OC(c2ccccc2)c2ccccc2)CC1 | inactive
30 | c1ccc(OCc2ccc(CCCN3CCOCC3)cc2)cc1 | inactive
31 | N#Cc1c(F)cccc1F | inactive
32 | Cc1ccccn1 | inactive
33 | COc1cc(C(C)(C)C)c(O)c(C(C)(C)C)c1 | inactive
34 | O=C(/C=C/c1ccc(O)c(O)c1)O[C@@H]1C[C@](O)(C(=O)O)C[C@@H](O)[C@H]1O | inactive
35 | S=C(S)NCCNC(=S)S | inactive
36 | Cc1cccc(C(C)(C)C)c1O | inactive
37 | Nc1nc(N)c2nc(CNc3ccc(C(=O)N[C@@H](CCC(=O)O)C(=O)O)cc3)cnc2n1 | inactive
38 | CCOc1cc(OCC)c(C(=O)CCC(=O)O)cc1OCC | inactive

System: not listed separately
Test: qHTS assay to identify small molecule antagonists of the glucocorticoid receptor (GR) signaling pathway - cell viability counter screen (AID 720693); further: nearly all actives have a fitted effect of over 55% in size; further: potency means the concentration at half of the fitted maximal effect
Details: GR-bla HeLa viability, CellTiter-Glo luminescence, 18 h, with 5 nM dexamethasone present; series mostly up to 58.5 µM

Row | SMILES | Potency
39 | OCCC1CCCCN1 (stereo unspecified) | inactive
40 | Oc1ccc(Sc2ccc(O)cc2)cc1 | inactive
41 | CCCC[C@H]1CN(CC2CCOCC2)C(=O)OC12CCN(C1(C)CCN(C(=O)c3c(C)ncnc3C)CC1)CC2 | inactive
42 | CN1CCC(OC(c2ccccc2)c2ccccc2)CC1 | inactive
43 | N#Cc1c(F)cccc1F | inactive
44 | NC(N)=NN=C(/C=C/c1ccc([N+](=O)[O-])o1)/C=C/c1ccc([N+](=O)[O-])o1 | 5.35 µM (active)
45 | Cc1ccccn1 | inactive
46 | NC1CCN(c2nc3c(cc2F)c(=O)c(C(=O)O)cn3-c2ccc(F)cc2F)C1 (stereo unspecified) | inactive
47 | COc1cc(C(C)(C)C)c(O)c(C(C)(C)C)c1 | inactive
48 | CC(C)c1cccc(C(C)C)c1NC(=O)NS(=O)(=O)c1cc(C(C)(C)O)co1 | inactive
49 | O=C(O)C(c1ccc(Cl)cc1)c1ccc(Cl)cc1 | inactive
50 | COCCCCCCCCOCCC[Si](C)(O[Si](C)(C)C)O[Si](C)(C)C | inactive
51 | CC(Cc1cccc(C(F)(F)F)c1)NCCOC(=O)c1ccccc1 (stereo unspecified) | inactive
52 | O=C(/C=C/c1ccc(O)c(O)c1)O[C@@H]1C[C@](O)(C(=O)O)C[C@@H](O)[C@H]1O | inactive
53 | O=C1[C@H](CC[C@H](O)c2ccc(F)cc2)[C@@H](c2ccc(O)cc2)N1c1ccc(F)cc1 | inactive
54 | CCOC(=O)[C@H](CCc1ccccc1)N[C@H]1CCc2ccccc2N(CC(=O)O)C1=O | inactive
55 | C=C(C)C(=O)OCCN(C)C | inactive
56 | S=C(S)NCCNC(=S)S | inactive
57 | Cc1ccc(C(C)c2ccc(C)c(C)c2)cc1C | inactive
58 | CCCCOC(=O)/C=C\C(=O)OCCCC | inactive
59 | CC(C)(C)C1CCCCC1O (stereo unspecified) | inactive
60 | CC1CCc2cc(F)cc3c(=O)c(C(=O)O)cn1c23 (stereo unspecified) | inactive
61 | CN(c1nccc(=O)[nH]1)C1CCN(c2nc3ccccc3n2Cc2ccc(F)cc2)CC1 | inactive
62 | Cc1cccc(C(C)(C)C)c1O | inactive
63 | C=Cc1c(C)c2cc3[nH]c(cc4nc(cc5nc(cc1[nH]2)C(C)=C5CCC(=O)O)C(CCC(=O)O)=C4C)c(C)c3C=C | inactive
64 | CCCCCC/C=C/C=O | inactive
65 | NC(=S)N/N=C/c1cccnc1 | inactive
66 | Nc1nc(N)c2nc(CNc3ccc(C(=O)N[C@@H](CCC(=O)O)C(=O)O)cc3)cnc2n1 | inactive
